Experimental data reported in PubChem BioAssay AID1159580 (chemical genetic matrix, 2015).
Out of some 5,500 compounds screened, about 2,000 (36%) were called active. About 18% were inconclusive and are not listed. Rule as the data show it: active = normalized growth mostly below about 0.91 (no sharp cut-off); inconclusive = no clear call, values can overlap the other calls; inactive = mostly above about 0.92. The list shows a part of the results.

Assay: chemical genetic growth profiling, strain panel (AID 1159580);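 also: tested at 20 µM; growth read once vehicle control cultures reached saturation at 30 °C; 1 = growth at the plate median or of vehicle wells; lower values mean less growth of the strain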
Conditions: growth OD

Measured: normalized growth

OC1C(O)C(O)C(O)C(O)C1O (stereo not given)
inactive: S. cerevisiae deletion strains, locus YJR075W, strain HOC1, hits give low values 1 | S. cerevisiae deletion strains, locus YKL009W, strain mrt4, hits give low values 0.953 | S. cerevisiae deletion strains, locus YKL068W, hits give low values 0.973 | S. cerevisiae deletion strains, locus YKL085W, strain MDH1 (second series), hits give low values 0.97 | S. cerevisiae deletion strains, locus YKL085W, strain MDH1, hits give low values 0.97 | S. cerevisiae deletion strains, locus YKL160W, strain elf1, hits give low values 1 | S. cerevisiae deletion strains, locus YKL190W, strain CNB1, hits give low values 0.99 | S. cerevisiae deletion strains, locus YKR001C, strain vps1, hits give low values 0.982 | S. cerevisiae deletion strains, locus YKR026C, strain gcn3, hits give low values 0.997 | S. cerevisiae deletion strains, locus YKR091W, strain srl3, hits give low values 0.999 | S. cerevisiae deletion strains, locus YLL001W, strain dnm1, hits give low values 0.997 | S. cerevisiae deletion strains, locus YLL026W, hits give low values 1 | S. cerevisiae deletion strains, locus YLL041C, strain sdh2, hits give low values 0.996 | S. cerevisiae deletion strains, locus YLR027C, strain aat2, hits give low values 1 | S. cerevisiae deletion strains, locus YLR039C, strain RIC1, hits give low values 0.966 | S. cerevisiae deletion strains, locus YLR058C, strain SHM2, hits give low values 0.982 | S. cerevisiae deletion strains, locus YLR102C, strain apc9, hits give low values 0.994 | S. cerevisiae deletion strains, locus YLR113W, strain HOG1, hits give low values 0.964 | S. cerevisiae deletion strains, locus YLR221C, strain rsa3, hits give low values 1 | S. cerevisiae deletion strains, locus YLR258W, strain gsy2, hits give low values 0.998 | S. cerevisiae deletion strains, locus YLR262C, strain YPT6 (second series), hits give low values 1 | S. cerevisiae deletion strains, locus YLR262C, strain YPT6, hits give low values 0.962 | S. cerevisiae deletion strains, locus YLR268W, strain sec22, hits give low values 0.996 | S. cerevisiae deletion strains, locus YLR320W, strain mms22, hits give low values 0.998 | S. cerevisiae deletion strains, locus YLR330W, strain CHS5, hits give low values 0.995 | S. cerevisiae deletion strains, locus YLR342W, strain FKS1 (second series), hits give low values 1.04 | S. cerevisiae deletion strains, locus YLR342W, strain FKS1, hits give low values 0.995 | S. cerevisiae deletion strains, locus YLR357W, strain rsc2, hits give low values 0.988 | S. cerevisiae deletion strains, locus YLR370C, strain arc18, hits give low values 1 | S. cerevisiae deletion strains, locus YLR371W, strain rom2, hits give low values 0.976 | S. cerevisiae deletion strains, locus YLR384C, strain iki3, hits give low values 0.998 | S. cerevisiae deletion strains, locus YLR418C, strain cdc73, hits give low values 0.979 | S. cerevisiae deletion strains, locus YML016C, strain PPZ1, hits give low values 0.996 | S. cerevisiae deletion strains, locus YML032C, strain rad52, hits give low values 0.981 | S. cerevisiae deletion strains, locus YML120C, strain ndi1, hits give low values 1.01 | S. cerevisiae deletion strains, locus YML124C, strain tub3, hits give low values 0.985 | S. cerevisiae deletion strains, locus YMR058W, strain fet3, hits give low values 1 | S. cerevisiae deletion strains, locus YMR078C, strain ctf18, hits give low values 0.982 | S. cerevisiae deletion strains, locus YMR125W, strain sto1, hits give low values 0.991 | S. cerevisiae deletion strains, locus YMR129W, hits give low values 0.997 | S. cerevisiae deletion strains, locus YMR205C, strain PFK2, hits give low values 0.996 | S. cerevisiae deletion strains, locus YMR223W, strain ubp8, hits give low values 1.02 | S. cerevisiae deletion strains, locus YMR231W, strain pep5, hits give low values 1 | S. cerevisiae deletion strains, locus YMR263W, strain SAP30, hits give low values 0.99 | S. cerevisiae deletion strains, locus YMR307W, strain GAS1, hits give low values 1.03 | S. cerevisiae deletion strains, locus YNL067W, strain RPL9B, hits give low values 0.965 | S. cerevisiae deletion strains, locus YNL071W, strain lat1, hits give low values 1 | S. cerevisiae deletion strains, locus YNL153C, strain GIM3, hits give low values 0.972 | S. cerevisiae deletion strains, locus YNL183C, strain NPR1, hits give low values 0.984 | S. cerevisiae deletion strains, locus YNL209W, strain ssb2, hits give low values 0.997 | S. cerevisiae deletion strains, locus YNL233W, strain BNI4, hits give low values 0.996 | S. cerevisiae deletion strains, locus YNL248C, strain rpa49, hits give low values 0.99 | S. cerevisiae deletion strains, locus YNL250W, strain rad50, hits give low values 0.979 | S. cerevisiae deletion strains, locus YNL271C, strain bni1, hits give low values 0.984 | S. cerevisiae deletion strains, locus YNL298W, strain CLA4, hits give low values 0.991 | S. cerevisiae deletion strains, locus YNL307C, strain MCK1, hits give low values 0.984 | S. cerevisiae deletion strains, locus YNL322C, strain KRE1 (second series), hits give low values 1 | S. cerevisiae deletion strains, locus YNL322C, strain KRE1, hits give low values 0.993 | S. cerevisiae deletion strains, locus YNR049C, strain mso1, hits give low values 1 | S. cerevisiae deletion strains, locus YNR052C, strain pop2, hits give low values 0.989 | S. cerevisiae deletion strains, locus YOL006C, strain TOP1, hits give low values 0.938 | S. cerevisiae deletion strains, locus YOL012C, strain htz1 1.04 | S. cerevisiae deletion strains, locus YOL147C, strain pex11, hits give low values 0.994 | S. cerevisiae deletion strains, locus YOR001W, strain rrp6, hits give low values 1.01 | S. cerevisiae deletion strains, locus YOR061W, strain CKA2, hits give low values 0.974 | S. cerevisiae deletion strains, locus YOR069W, strain VPS5, hits give low values 0.997 | S. cerevisiae deletion strains, locus YOR070C, strain gyp1, hits give low values 1 | S. cerevisiae deletion strains, locus YOR080W, strain dia2, hits give low values 0.993 | S. cerevisiae deletion strains, locus YOR083W, strain WHI5, hits give low values 1 | S. cerevisiae deletion strains, locus YOR106W, strain vam3, hits give low values 1 | S. cerevisiae deletion strains, locus YOR136W, strain idh2, hits give low values 0.984 | S. cerevisiae deletion strains, locus YOR144C, strain elg1, hits give low values 0.987 | S. cerevisiae deletion strains, locus YOR184W, strain ser1, hits give low values 0.996 | S. cerevisiae deletion strains, locus YOR231W, strain MKK1, hits give low values 0.995 | S. cerevisiae deletion strains, locus YOR265W, strain rbl2, hits give low values 1 | S. cerevisiae deletion strains, locus YOR270C, strain vph1, hits give low values 1 | S. cerevisiae deletion strains, locus YOR290C, strain snf2, hits give low values 0.996 | S. cerevisiae deletion strains, locus YOR316C, strain cot1, hits give low values 0.979 | S. cerevisiae deletion strains, locus YPL051W, strain arl3, hits give low values 1.01 | S. cerevisiae deletion strains, locus YPL055C, strain LGE1, hits give low values 0.966 | S. cerevisiae deletion strains, locus YPL078C, strain atp4, hits give low values 1 | S. cerevisiae deletion strains, locus YPL106C, strain sse1, hits give low values 1 | S. cerevisiae deletion strains, locus YPL240C, strain hsp82, hits give low values 0.995 | S. cerevisiae deletion strains, locus YPL256C, strain CLN2, hits give low values 0.961 | S. cerevisiae deletion strains, locus YPR119W, strain clb2, hits give low values 0.993 | S. cerevisiae deletion strains, locus YPR141C, strain kar3, hits give low values 0.929 | S. cerevisiae deletion strains, locus YPR163C, strain tif3, hits give low values 0.991 | S. cerevisiae deletion strains, locus YPR167C, strain met16, hits give low values 0.985 | S. cerevisiae deletion strains, strain wtn01, hits give low values 0.993 | S. cerevisiae strains, strain wild type, hits give low values 0.994
